Our source for the outcome and AC50 values is PubChem BioAssay (EPA / NIEHS).

In general, AC50 refers to the midpoint of the concentration-response curve, whichever way the signal moves.

Active and inactive are the calls of the source. How the source made its calls: active means hit-call score of the fitted dose curve at least 0.9, where 1 is the maximum; inactive means score below 0.9.

Holding throughout (conditions): mRNA level, 48 h; actives raise or lower the signal
Read-out in assay [1]: Tumor necrosis factor receptor superfamily member 6 (Homo sapiens) (UniProt P25445)
Nature of the assay: LTEA_HepaRG_FAS: Life Technologies and Expression Analysis (LTEA) Assay for Fas cell surface death receptor (FAS) using HepaRG (AID 2283447). In a few lines: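 Differentiated human HepaRG cells, pre-cultured 48 h, were exposed in duplicate for 48 h to 8-point half-log concentrations (top 100 uM, 0.5% DMSO) in serum-free induction medium; FAS mRNA measured by qRT-PCR, normalized to ACTB/GAPDH/POLR2A, bidirectional fit versus DMSO.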

Read-out in assay [2]: Fatty acid synthase (Homo sapiens) (UniProt P49327)
Nature of the assay: LTEA_HepaRG_FASN: Life Technologies and Expression Analysis (LTEA) Assay for Fatty Acid Synthase (FASN) using HepaRG (AID 2283448). In outline:
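Transcript-level assay: HepaRG liver cells are treated for 48 h across an eight-point range topping at 100 uM, and FASN mRNA, normalized to three housekeeping genes, is compared with DMSO controls in both directions.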

Read-out in assay [3]: Cyclin D2 (CCND2), CCND2 (gene 894)
Nature of the assay: LTEA_HepaRG_CCND2: Life Technologies and Expression Analysis (LTEA) Assay for Cyclin D2 (CCND2) using HepaRG (AID 2283449).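 Further: CCND2 transcript measured by TaqMan qRT-PCR and normalised to three housekeeping genes.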 In a few lines: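 Differentiated human HepaRG cells were exposed for 48 h in serum-free induction medium to eight half-log concentrations topping at 100 uM (0.5% DMSO vehicle). CCND2 mRNA was quantified by TaqMan qRT-PCR, normalised to ACTB, GAPDH and POLR2A, and fitted bidirectionally against DMSO.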

Read-out in assay [4]: Cyclin Dependent Kinase Inhibitor 1A (CDKN1A), CDKN1A (gene 1026)
The assay is described as follows: LTEA_HepaRG_CDKN1A: Life Technologies and Expression Analysis (LTEA) Assay for Cyclin Dependent Kinase Inhibitor 1A (CDKN1A) using HepaRG (AID 2283450). In outline:
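HepaRG, 48 h dosing, 8-pt half-log series from 100 uM top, 0.5% DMSO vehicle, duplicates. Readout: TaqMan qRT-PCR of CDKN1A transcript, housekeeping-normalized (ACTB, GAPDH, POLR2A). Up/down curve fit relative to DMSO.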

Read-out in assay [5]: Cyclin D1 (CCND1), CCND1 (gene 595)
The assay is described as follows: LTEA_HepaRG_CCND1: Life Technologies and Expression Analysis (LTEA) Assay for Cyclin D1 (CCND1) using HepaRG (AID 2283451).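 On AC50: TaqMan qRT-PCR transcript level normalised to ACTB GAPDH and POLR2A housekeeping genes.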 In a few lines:
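qRT-PCR (Fluidigm 96.96 array) read-out of transcript level, housekeeping-normalized (ACTB/GAPDH/POLR2A). HepaRG cells, 48 h chemical exposure, 8-point half-log series from 100 uM, 0.5% DMSO vehicle; gain or loss relative to DMSO baseline.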

Read-out in assay [6]: catalase (CAT), CAT (gene 847)
The assay is described as follows: LTEA_HepaRG_CAT: Life Technologies and Expression Analysis (LTEA) Assay for catalase (CAT) using HepaRG (AID 2283452). In a few lines: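 Differentiated HepaRG cells in serum-free induction medium were dosed 48 h in duplicate, eight half-log concentrations from 100 uM in 0.5% DMSO. Transcript measured by TaqMan qRT-PCR, normalised to ACTB/GAPDH/POLR2A, fitted bidirectionally against DMSO.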

Read-out in assay [7]: flavin-containing dimethylaniline monooxygenases 3 (FMO3), FMO3 (gene 2328)
The assay is described as follows: LTEA_HepaRG_FMO3: Life Technologies and Expression Analysis (LTEA) Assay for flavin-containing dimethylaniline monooxygenases 3 (FMO3) using HepaRG (AID 2283453). In outline:
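HepaRG, 48 h exposure, 8-pt half-log series from 100 uM, 0.5% DMSO vehicle, duplicates; FMO3 transcript by Fluidigm TaqMan qRT-PCR, housekeeping-normalized; gain/loss fit vs DMSO.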

Read-out in assay [8]: Cytochrome P450 (CYP1A1), CYP1A1 (gene 1543)
Nature of the assay: LTEA_HepaRG_CYP1A1: Life Technologies and Expression Analysis (LTEA) Assay for Cytochrome P450 (CYP1A1) using HepaRG (AID 2283454). In a few lines:
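qRT-PCR read-out: CYP1A1 transcript normalized to three housekeeping genes, fitted bidirectionally against 0.5% DMSO vehicle baseline. Human HepaRG cells, 48 h chemical exposure, 8-point half-log series topping at 100 uM.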

Read-out in assay [9]: Forkhead box O1 (FOXO1), FOXO1 (gene 2308)
Nature of the assay: LTEA_HepaRG_FOXO1: Life Technologies and Expression Analysis (LTEA) Assay for Forkhead box O1 (FOXO1) using HepaRG (AID 2283456). In a few lines:
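Differentiated human HepaRG cells in serum-free induction medium were exposed in duplicate for 48 h to eight half-log concentrations (top 100 uM, 0.5% DMSO). FOXO1 mRNA was measured by TaqMan qRT-PCR, normalised to ACTB, GAPDH and POLR2A, and fitted bidirectionally against DMSO.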

Read-out in assay [10]: growth arrest and DNA damage 45 (GADD45A), GADD45A (gene 1647)
Nature of the assay: LTEA_HepaRG_GADD45A: Life Technologies and Expression Analysis (LTEA) Assay for growth arrest and DNA damage 45 (GADD45A) using HepaRG (AID 2283458). In outline: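 Human HepaRG liver cells are treated in duplicate for 48 h with chemicals in 0.5% DMSO, highest concentration 100 uM. Expression is read by qRT-PCR and analyzed in both directions against vehicle.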

Read-out in assay [11]: Forkhead box O3 (FOXO3), FOXO3 (gene 2309)
Nature of the assay: LTEA_HepaRG_FOXO3: Life Technologies and Expression Analysis (LTEA) Assay for Forkhead box O3 (FOXO3) using HepaRG (AID 2283459). In outline: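 Differentiated human HepaRG cells in serum-free induction medium were exposed in duplicate for 48 h to eight half-log concentrations up to 100 uM in 0.5% DMSO. FOXO3 mRNA was quantified by qRT-PCR, normalized to ACTB, GAPDH and POLR2A, with bidirectional fitting versus DMSO.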

Read-out in assay [12]: ABC Transporter (ABCB1), ABCB1 (gene 5243)
Nature of the assay: LTEA_HepaRG_ABCB1: Life Technologies and Expression Analysis (LTEA) Assay for ABC Transporter (ABCB1) using HepaRG (AID 2283460). In outline: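 Differentiated human HepaRG cells, plated 48 h then switched to serum-free induction medium, were exposed in duplicate to eight half-log concentrations up to 100 uM in 0.5% DMSO for 48 h. ABCB1 mRNA was measured by TaqMan qRT-PCR, normalized to ACTB/GAPDH/POLR2A.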

Read-out in assay [13]: growth arrest and DNA damage 45 (GADD45B), GADD45B (gene 4616)
Nature of the assay: LTEA_HepaRG_GADD45B: Life Technologies and Expression Analysis (LTEA) Assay for growth arrest and DNA damage 45 (GADD45B) using HepaRG (AID 2283461). In a few lines: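 qRT-PCR read-out (Fluidigm TaqMan, housekeeping-normalized) of mRNA change in human HepaRG cells after 48 h chemical exposure; 8-point curve, top 100 uM, half-log steps, 0.5% DMSO vehicle; gain or loss fitted relative to DMSO baseline.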

Read-out in assay [14]: ABC Transporter (ABCC3), ABCC3 (gene 8714)
The assay is described as follows: LTEA_HepaRG_ABCC3: Life Technologies and Expression Analysis (LTEA) Assay for ABC Transporter (ABCC3) using HepaRG (AID 2283462). In a few lines: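 qRT-PCR read-out of ABCC3 transcript, normalized to three housekeeping genes (ACTB, GAPDH, POLR2A), after 48 h chemical exposure of human HepaRG cells. Eight half-log concentrations, highest 100 uM, in 0.5% DMSO; gain or loss fitted relative to DMSO baseline.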

Read-out in assay [15]: ABC Transporter (ABCC2), ABCC2 (gene 1244)
The assay is described as follows: LTEA_HepaRG_ABCC2: Life Technologies and Expression Analysis (LTEA) Assay for ABC Transporter (ABCC2) using HepaRG (AID 2283464). In a few lines: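 qRT-PCR (TaqMan, Fluidigm array) read-out of ABCC2 mRNA, normalized to three housekeeping genes. Differentiated HepaRG cells were treated 48 h in serum-free induction medium with 8-point half-log series from 100 uM in 0.5% DMSO; curves fitted bidirectionally relative to DMSO.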

Read-out in assay [16]: Broad substrate specificity ATP-binding cassette transporter ABCG2 (Homo sapiens) (UniProt Q9UNQ0)
Nature of the assay: LTEA_HepaRG_ABCG2: Life Technologies and Expression Analysis (LTEA) Assay for ABC Transporter (ABCG2) using HepaRG (AID 2283465). In outline: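 Differentiated HepaRG cells in serum-free induction medium were exposed for 48 h, in duplicate, to eight half-log concentrations up to 100 uM in 0.5% DMSO. ABCG2 mRNA was measured by TaqMan qRT-PCR, normalized to ACTB, GAPDH and POLR2A, and fitted bidirectionally versus DMSO.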

Read-out in assay [17]: ATP-citrate lyase (ACLY), ACLY (gene 47)
The assay is described as follows: LTEA_HepaRG_ACLY: Life Technologies and Expression Analysis (LTEA) Assay for ATP-citrate lyase (ACLY) using HepaRG (AID 2283466). In outline: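 Differentiated human HepaRG cells in serum-free induction medium exposed 48 h, in duplicate, to eight half-log concentrations from 100 uM top in 0.5% DMSO; ACLY mRNA measured by qRT-PCR, normalized to ACTB, GAPDH, POLR2A, fitted bidirectionally versus DMSO.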

Read-out in assay [18]: CFLAR gene, CFLAR (gene 8837)
Nature of the assay: LTEA_HepaRG_CFLAR: Life Technologies and Expression Analysis (LTEA) Assay for CFLAR gene using HepaRG (AID 2283455). In outline:
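HepaRG cells were plated for 48 h, switched to serum-free induction medium, then exposed in duplicate for 48 h to 8 concentrations (top 100 uM, half-log steps, 0.5% DMSO). CFLAR mRNA was measured by qRT-PCR, normalized to ACTB, GAPDH and POLR2A.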

Read-out in assay [19]: ABC Transporter (ABCB11), ABCB11 (gene 8647)
The assay is described as follows: LTEA_HepaRG_ABCB11: Life Technologies and Expression Analysis (LTEA) Assay for ABC Transporter (ABCB11) using HepaRG (AID 2283463). In a few lines:
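Differentiated human HepaRG cells were exposed for 48 h in serum-free induction medium to eight half-log concentrations up to 100 uM in 0.5% DMSO. ABCB11 mRNA was quantified by qRT-PCR, normalized to ACTB, GAPDH and POLR2A, and fitted bidirectionally versus DMSO.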

Chain of Broad substrate specificity ATP-binding cassette transporter ABCG2 (Homo sapiens) (Q9UNQ0 whole entry, looked up): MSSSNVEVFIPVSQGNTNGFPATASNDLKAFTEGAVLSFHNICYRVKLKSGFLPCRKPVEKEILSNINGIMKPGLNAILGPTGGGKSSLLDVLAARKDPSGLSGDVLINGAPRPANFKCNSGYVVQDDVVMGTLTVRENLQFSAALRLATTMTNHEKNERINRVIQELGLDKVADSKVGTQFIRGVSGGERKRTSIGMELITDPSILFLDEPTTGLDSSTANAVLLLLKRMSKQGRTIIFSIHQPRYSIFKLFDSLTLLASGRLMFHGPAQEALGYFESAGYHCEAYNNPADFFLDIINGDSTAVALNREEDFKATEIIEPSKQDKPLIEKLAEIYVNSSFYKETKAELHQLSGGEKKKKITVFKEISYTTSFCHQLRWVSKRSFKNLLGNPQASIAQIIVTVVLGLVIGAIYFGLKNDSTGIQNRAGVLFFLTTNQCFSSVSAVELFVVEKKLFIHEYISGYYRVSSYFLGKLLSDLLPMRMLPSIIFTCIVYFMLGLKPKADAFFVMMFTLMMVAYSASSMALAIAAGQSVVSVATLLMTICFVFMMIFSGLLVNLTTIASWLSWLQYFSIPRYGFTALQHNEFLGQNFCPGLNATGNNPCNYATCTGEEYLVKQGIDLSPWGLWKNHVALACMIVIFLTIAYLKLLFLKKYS
Chain of Fatty acid synthase (Homo sapiens) (P49327 whole entry, looked up): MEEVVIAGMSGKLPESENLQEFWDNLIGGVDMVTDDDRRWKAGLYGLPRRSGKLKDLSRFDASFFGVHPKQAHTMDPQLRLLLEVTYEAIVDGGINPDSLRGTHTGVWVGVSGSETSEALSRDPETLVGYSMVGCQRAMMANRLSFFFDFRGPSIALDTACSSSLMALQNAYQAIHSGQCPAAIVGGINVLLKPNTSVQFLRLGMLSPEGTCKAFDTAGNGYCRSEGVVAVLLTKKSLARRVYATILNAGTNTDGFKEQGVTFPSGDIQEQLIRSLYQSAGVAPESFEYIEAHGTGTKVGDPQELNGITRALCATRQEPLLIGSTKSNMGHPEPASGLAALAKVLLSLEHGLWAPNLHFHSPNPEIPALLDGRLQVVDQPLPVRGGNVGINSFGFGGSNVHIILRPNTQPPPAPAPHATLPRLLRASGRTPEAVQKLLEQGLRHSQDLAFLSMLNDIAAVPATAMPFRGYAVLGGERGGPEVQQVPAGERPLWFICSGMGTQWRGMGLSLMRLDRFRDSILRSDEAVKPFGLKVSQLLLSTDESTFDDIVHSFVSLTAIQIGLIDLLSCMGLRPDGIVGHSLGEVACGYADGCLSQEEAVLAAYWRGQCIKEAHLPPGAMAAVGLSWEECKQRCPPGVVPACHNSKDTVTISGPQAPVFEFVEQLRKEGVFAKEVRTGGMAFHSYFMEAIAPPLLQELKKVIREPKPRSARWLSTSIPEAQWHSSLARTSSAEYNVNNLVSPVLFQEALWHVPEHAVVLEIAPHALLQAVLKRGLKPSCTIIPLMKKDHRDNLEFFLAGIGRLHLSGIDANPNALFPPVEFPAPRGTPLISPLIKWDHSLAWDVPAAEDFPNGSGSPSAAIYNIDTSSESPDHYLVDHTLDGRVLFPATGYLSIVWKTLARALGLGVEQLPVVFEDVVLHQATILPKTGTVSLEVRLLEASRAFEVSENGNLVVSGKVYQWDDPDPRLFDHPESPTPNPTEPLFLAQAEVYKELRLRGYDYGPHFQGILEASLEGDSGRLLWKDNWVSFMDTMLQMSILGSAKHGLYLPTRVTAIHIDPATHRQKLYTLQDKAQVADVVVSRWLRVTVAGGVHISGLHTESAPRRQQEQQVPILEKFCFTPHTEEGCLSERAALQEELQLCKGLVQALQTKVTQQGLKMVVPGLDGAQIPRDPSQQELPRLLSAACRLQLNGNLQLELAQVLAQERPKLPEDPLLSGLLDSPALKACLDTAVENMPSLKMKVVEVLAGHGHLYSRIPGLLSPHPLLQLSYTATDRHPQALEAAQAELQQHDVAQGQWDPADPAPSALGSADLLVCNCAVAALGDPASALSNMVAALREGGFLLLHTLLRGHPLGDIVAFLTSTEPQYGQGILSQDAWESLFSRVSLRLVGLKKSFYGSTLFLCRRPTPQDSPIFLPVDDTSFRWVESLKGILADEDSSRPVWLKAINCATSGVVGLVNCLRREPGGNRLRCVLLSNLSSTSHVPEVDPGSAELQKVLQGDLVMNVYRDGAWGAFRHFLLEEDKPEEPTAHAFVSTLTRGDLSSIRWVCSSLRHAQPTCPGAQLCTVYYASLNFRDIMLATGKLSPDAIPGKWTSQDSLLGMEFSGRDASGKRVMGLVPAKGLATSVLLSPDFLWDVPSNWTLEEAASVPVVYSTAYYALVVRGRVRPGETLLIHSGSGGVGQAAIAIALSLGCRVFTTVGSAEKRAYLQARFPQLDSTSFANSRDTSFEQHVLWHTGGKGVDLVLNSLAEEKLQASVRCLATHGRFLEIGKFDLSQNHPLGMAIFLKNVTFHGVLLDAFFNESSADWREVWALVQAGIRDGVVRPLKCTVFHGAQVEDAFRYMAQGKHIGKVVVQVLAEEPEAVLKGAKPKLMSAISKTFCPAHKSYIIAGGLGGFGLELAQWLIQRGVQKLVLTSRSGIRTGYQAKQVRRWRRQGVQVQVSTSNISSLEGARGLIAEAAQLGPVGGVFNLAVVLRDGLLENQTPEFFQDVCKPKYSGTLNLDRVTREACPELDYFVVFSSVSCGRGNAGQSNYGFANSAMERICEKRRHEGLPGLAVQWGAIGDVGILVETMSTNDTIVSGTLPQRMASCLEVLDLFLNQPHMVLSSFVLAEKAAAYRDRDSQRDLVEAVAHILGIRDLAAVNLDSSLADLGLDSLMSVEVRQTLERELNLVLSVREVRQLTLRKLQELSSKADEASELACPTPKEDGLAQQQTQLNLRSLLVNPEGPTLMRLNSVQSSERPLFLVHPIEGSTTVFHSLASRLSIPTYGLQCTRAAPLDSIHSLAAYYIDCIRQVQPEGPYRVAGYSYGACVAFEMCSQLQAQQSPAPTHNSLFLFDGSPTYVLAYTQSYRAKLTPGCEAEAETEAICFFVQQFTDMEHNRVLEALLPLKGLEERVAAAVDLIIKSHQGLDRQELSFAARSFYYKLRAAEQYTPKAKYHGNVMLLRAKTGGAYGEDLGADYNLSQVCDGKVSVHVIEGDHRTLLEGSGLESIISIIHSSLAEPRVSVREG

For `NC(=O)Cn1c(=O)cc(CCN2CCN(c3nccc4sccc34)CC2)c2ccc(F)cc21`, the result in [1], in assay [3], in assay [5], in [6], in assay [7] and in assay [10] was inactive. Besides, the result in assay [11], in assay [13], in assay [15], in assay [16] and in [17] was inactive. For the same compound, the concentration at half-maximal activity (AC50) in assay [2] was 29.5 µM (active); in [4], 50 µM (active); in assay [8], 10.1 µM (active); in assay [9], 50 µM (active); in assay [12], 36.6 µM (active); in [14] it was 78.1 µM (active).

As for `CN1CCN(Cc2cc(-c3ccc4[nH]c(=O)oc4c3)co2)[C@@H](c2ccc(F)cc2)C1`, the outcome in assay [1], in assay [2], in assay [3], in assay [4], in assay [7] and in assay [18] was inactive. Moreover, the outcome in [10], in [11], in [12], in assay [13], in [16] and in [17] was inactive. Moreover, the AC50 in [5] is 82.5 µM (active); in assay [6], 81.7 µM (active); in [8], 61.3 µM (active); in assay [9], 82.2 µM (active); in [14], 78 µM (active); in assay [19] it was 67.9 µM (active).

For `CCCCCCCCCCCCCCCCCC(=O)O`, the call in assay [1], in assay [2], in [3], in assay [4], in [5] and in [6] was inactive. Further, the result in assay [7], in [18], in [9], in assay [10], in assay [11] and in assay [12] was inactive. Moreover, the call in assay [13], in [14], in assay [19], in assay [15], in assay [16] and in [17] was inactive. Further, the AC50 in [8] is 50 µM (active).
